# Experiment: probe aInhba binding on compound microarray – biochemical, small-molecule microarray, 635/667 nm fluorescence, primary screen (AID 1148);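 note: score merges 667nm spot fluorescence with signal-to-noise for antibody binding to printed compounds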
# Settings: higher = more signal
row,Compound,composite z-score
1,CN1C2C=C(c3ccc(CO)cc3)C(C3C(=O)N(C(N)=O)C(=O)C32)C1C1CC1 (stereo unspecified),-0.271
2,COc1cc(Cc2cc3c(c(CCc4ccccc4)n2)[Si](C(C)C)(C(C)C)O[C@H]3c2ccccc2)cc(OC)c1OC,0.182
3,C=CCOC(=O)[C@H]1[C@@H]2C(=O)O[C@@H](c3ccccc3)[C@@H](c3ccccc3)N2[C@@H](c2ccc(OCCOC(=O)[C@@H]3C[C@@H]4C(=O)N[C@@H](Cc5ccccc5)C(=O)N4[C@@H]3c3ccc(O)cc3)cc2)[C@]12C(=O)Nc1ccc(I)cc12,0.124
4,CCOC(=O)C1=CC[C@@H](c2ccccc2)N(S(=O)(=O)c2ccc(C)cc2)[C@@H]1C#N,-0.128
5,C=CC[C@]1(C(N)=O)N=C(c2ccc(OCCCO)cc2)O[C@H]1c1ccccc1N=[N+]=[N-],0.0857
6,COc1ccc(CCNC(=O)[C@@H]2c3ccccc3C(=O)N(Cc3cc(F)cc(C(F)(F)F)c3)[C@H]2c2ccc(CO)cc2)cc1,0.396
7,CC(C)C[C@@H]1NC(=O)[C@@H]2C[C@H](C(=O)NCCCCCNC(=O)CS)[C@H](c3ccc(O)cc3)N2C1=O,-0.045
8,C=CCNC(=O)[C@@H]1[C@H]2C(=O)O[C@H](c3ccccc3)[C@H](c3ccccc3)N2[C@H](c2ccc(OCCO)cc2)[C@@]12C(=O)N(C(=O)OCCOC)c1ccccc12,0.138
9,CCCCC(=C=CC[C@@H](O)c1ccccc1OCCO)C[C@@H](O)c1ccccn1,-0.024
10,O=C1O[C@@H](c2ccccc2)[C@@H](c2ccccc2)N2[C@@H](c3ccccc3OCCO)[C@]3(C(=O)Nc4ccc(C#CC5(O)CCCCCC5)cc43)[C@@H](C(=O)N3CCCCCCC3)[C@H]12,2.16
11,CCCCC(=C=CC[C@H](O)c1ccccc1OCCO)CCO,-0.0762
12,C=CCNC(=O)[C@@H]1[C@H]2C(=O)O[C@H](c3ccccc3)[C@H](c3ccccc3)N2[C@H](c2ccc(OCCO)cc2)[C@@]12C(=O)Nc1ccc(C#CC3=CCCCC3)cc12,0.0502
13,COCCOC(=O)N1C(=O)[C@@]2(c3cc(C#CCCO)ccc31)[C@H](c1ccc(O)cc1)N1[C@H](c3ccccc3)[C@H](c3ccccc3)OC(=O)[C@H]1[C@@H]2C(=O)NC[C@H](O)c1ccccc1,0.0101
14,[N-]=[N+]=Nc1ccccc1C[C@]1(C(=O)N2CCCCC2)N=C(c2ccc(OCCCO)cc2)O[C@H]1c1ccccc1,0.696
15,COc1c(C)cc(-c2nc(-c3ccccc3)c3c(c2C)CO[Si]3(C(C)C)C(C)C)cc1C,-0.0604
16,CC(C)N1CC=CC23O[C@@H]4/C=C\CCCOC(=O)C4[C@H]2C(=O)N(C(C)CO)[C@@H]3C1=O (stereo partly specified),-0.176
17,COC(=O)C1(CC(C)C)C=C2C(=C(C)C(=O)C2C)CN1 (stereo unspecified),1.17
18,COCCCNC(=O)[C@@]1(Cc2ccccc2I)c2ccccc2C(=O)N(C2CCCCC2)[C@H]1c1ccc(CO)cc1,0.115

row,Compound,composite z-score
1,O=C/C=C/c1ccc(-c2ccccc2)cc1,-0.101
2,COC(=O)C(CC#Cc1ccc2c(c1)[C@]1(C(=O)N2)[C@H](C(=O)N2CCN(c3ncccn3)CC2)[C@H]2C(=O)O[C@H](c3ccccc3)[C@H](c3ccccc3)N2[C@@H]1c1ccc(O)cc1)C(=O)OC,1.39
3,COc1ccc([Si](C)(C)[C@H]2[C@H](CC(=O)N3CCC[C@H]3CO)O[C@@]3(C(=O)N(C)c4ccccc43)[C@@H]2C)cc1,0.152
4,CCCC=C(CCC)[C@@H](NC(=O)c1ccc(C(=O)OC)cc1)c1ccc(C(=O)OC)cc1,0.18
5,Cc1ccc(S(=O)(=O)N2[C@@H](c3ccccc3)C(C(=O)O)=CC[C@H]2c2ccc(F)cc2)cc1,0.0403
6,C=C(C(=O)CC[C@@H](OC(=O)c1ccccc1-c1ccccc1C(=O)O)c1cccc(OCCO)c1)C(C)C,0.0391
7,COC(=O)c1c2oc(c1C(=O)OC)C(=O)N[C@H](Cc1ccccc1)Cn1cc(nn1)C1(CCCCC1)NC(=O)N[C@H](CO)CC2,0.161
8,C=CCNC(=O)[C@@H]1[C@H]2C(=O)O[C@H](c3ccccc3)[C@H](c3ccccc3)N2[C@H](c2ccc(O)cc2)[C@@]12C(=O)Nc1ccc(C#CC3=CCCCC3)cc12,1.05
9,CC(C)(C)OC(=O)CC[C@]1(C(=O)N2CCOCC2)COC(c2ccc(OCCCO)cc2)=N1,0.171
10,C=CC[C@]1(C(=O)NCC(O)CO)N=C(c2ccc(OCCCO)cc2)O[C@H]1c1ccccc1CN=[N+]=[N-] (stereo partly specified),0.249
11,CCOC(=O)C1=CCC(c2cccn2C(=O)OC(C)(C)C)N(S(=O)(=O)c2ccc(C)cc2)C1 (stereo unspecified),0.18
12,COc1cc(Cc2cc3c(c(-c4ccccc4)n2)[Si](C(C)C)(C(C)C)OC3)cc(OC)c1OC,0.161
13,COCCCNC(=O)[C@@]1(Cc2ccccc2I)c2ccccc2C(=O)N(Cc2ccccc2C(F)(F)F)[C@H]1c1ccc(CO)cc1,-0.016
14,COc1ccc(CCNC(=O)[C@@H]2c3ccccc3C(=O)N(C(C)C)[C@H]2c2ccc(CO)cc2)cc1,-0.253
15,Cc1ccc(N2C(=O)c3ccccc3[C@@H](C(=O)NCCN3CCOCC3)[C@@H]2c2ccc(CO)cc2)nc1,0.0051
16,COc1cc2c(cc1O)C(C)N(Cc1sc3ccccc3c1Cl)CC2 (stereo unspecified),0.0021
17,CC(C)(C)OC(=O)CC[C@@]1(C(=O)N2CCOCC2)N=C(c2ccc(OCCCO)cc2)O[C@@H]1c1ccccc1CN=[N+]=[N-],0.529
18,CC[C@@H](O[Si](C#C[Si](C(C)C)(C(C)C)C(C)C)(C(C)C)C(C)C)c1cn([C@H](C)c2ccccc2)nn1,-0.0044

# — PubChem BioAssay
